Sampled rows, rich in hits. Any-hit rate of the full collection: about 22%.
Cycloheximide cs = affects cycloheximide protein synthesis inhibition readout, counter-screen; AID 2314; hit rate 12% among 300,000; max response, %; cell reporter, cycloheximide protein synthesis inhibition counterscreen; in the data active means max response mostly above about 13%, no sharp cut-off; inactive means mostly below about 14%; further: read at 38.3 µM for the half of the compounds with a filed dose; 0% is about no effect
LmPK inh = LmPK (Leishmania mexicana) enzyme inhibition; Q27686; purified LmPK, Kinase-Glo ATP luminescence, 1 h; Potency, µM (series often up to 57.5 µM), inactives show at the top dose activity change, negative = inhibition, hits mostly inhibitors; hit rate 0.37% among 290,000; further: potency means the concentration at half of the fitted maximal effect; on the % scale 0 is the no-effect control and ±100 the full control effect
Target sequence (Q27686 whole entry, looked up): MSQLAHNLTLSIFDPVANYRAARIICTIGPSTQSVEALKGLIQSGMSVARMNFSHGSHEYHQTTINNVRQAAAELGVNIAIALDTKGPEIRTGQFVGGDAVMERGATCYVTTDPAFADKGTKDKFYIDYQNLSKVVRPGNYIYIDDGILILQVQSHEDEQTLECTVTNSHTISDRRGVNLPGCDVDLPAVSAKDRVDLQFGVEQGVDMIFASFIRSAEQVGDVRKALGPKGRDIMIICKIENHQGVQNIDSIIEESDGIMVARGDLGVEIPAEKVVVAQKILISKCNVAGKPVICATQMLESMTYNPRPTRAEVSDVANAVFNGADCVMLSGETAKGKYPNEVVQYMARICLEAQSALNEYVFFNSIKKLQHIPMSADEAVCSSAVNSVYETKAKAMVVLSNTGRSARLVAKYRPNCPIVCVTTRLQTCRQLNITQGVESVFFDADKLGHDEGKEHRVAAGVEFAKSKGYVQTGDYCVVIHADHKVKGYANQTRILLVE
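qHTS format; LmPK 0.1 nM; substrates PEP 0.5 mM and ADP 0.1 mM. One-hour room-temperature incubation, then coupled luciferase luminescence; 0.5 nM enzyme wells mark activation.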
Pf growth 48h = inhibits P. falciparum growth in the first generation, 48 h | P. falciparum luciferase growth in erythrocytes, 48 h | Potency, µM (doses to about 28.7 µM), for inactives: at the top dose activity change, negative = inhibition, most hits filed as inhibitors | hit rate 5.9% among 310,000; further: potency means the concentration at half of the fitted maximal effect; on the % scale 0 is the no-effect control and ±100 the full control effect
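Firefly luciferase activity from engineered P. falciparum reports growth; inhibitors lower the luminescent signal. Cultures contained 2% hematocrit erythrocytes at 0.1% final parasitemia.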
Pf growth 96h = P. falciparum growth inhibition at 96 hours; P. falciparum luciferase reporter growth, 96 h; Potency, µM (highest dose often 28.7 µM), inactives show at the top dose activity change, negative = inhibition, hits mostly inhibitors; hit rate 6.9% among 320,000; further: potency means the concentration at half of the fitted maximal effect; on the % scale 0 is the no-effect control and ±100 the full control effect
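Compounds incubated with erythrocytes infected by luciferase-expressing P. falciparum (2% hematocrit, 0.05% parasitemia final) for 96 hours, 37 C in 5% CO2. Growth inhibition scored as decreased luciferase luminescence.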
Shiga toxin inh = Shiga toxin inhibition. Vero cells, Shiga toxin protein synthesis inhibition reporter. inhibition, % at 38.7 µM. hit rate 9.2% among 290,000. AID 2315; in the data active means inhibition mostly above about 28%, no sharp cut-off; inactive means mostly below about 43%; further: 0% is about no effect
Active calls of the source: *; ? = inconclusive; · = no result shown; [ ] = remark or other dose. Unless noted, the call rests on the fitted dose curve; in most records, active means well fitted inhibition curve with a large enough effect; inconclusive means small, poorly fitted or top-dose-only effect, or another doubt; inactive means no such curve, though single readings can be large or run the other way.

SMILES	Cycloheximide cs	LmPK inh	Pf growth 48h	Pf growth 96h	Shiga toxin inh
O=S(=O)(c1c(Cl)sc(Cl)c1Br)N1CCCC1	15	2%	?	12µM*	4
CCCCNC(=O)CSc1nnc(C)c2c(C)n(-c3ccccc3)nc12	38*	·	·	·	74*
O=[N+]([O-])c1ccc2nc(NS(=O)(=O)c3ccccc3[N+](=O)[O-])sc2c1	8	9%	38%	?	3
COc1ccc(-c2csc(N(CCc3ccccc3)C(=O)COc3ccccc3)n2)cc1	2	0%	?	-144%	-8
O=C(Nc1ccncc1)Nc1ccncc1	8	-3%	?	31%	-5
CC1CCCC(C)N1C(=O)c1cc(-c2cccs2)on1 (stereo not given)	26*	-5%	-54%	-6%	70*
Cc1ccc2oc(=O)c3cc(C(=O)NCCCN4CCCCCC4)sc3c2c1	-6	-2%	?	43%	1
Cc1ccccc1C(=O)c1c[nH]c(C(=O)NCC2CCCO2)c1 (stereo not given)	-2	-1%	5%	-10%	-1
Cc1ccc(C(=O)N2CCN(C3c4cccc5cccc(c45)C3NS(=O)(=O)c3ccccc3)CC2)cc1 (stereo not given)	2	6%	2.1µM*	?	-15
O=C(CSCc1ccc(Cl)cc1)Nc1ccc2c(c1)OCCO2	36	2%	43%	37%	96*
O=C(Nc1ccc(Cl)cc1C(=O)N1CCOCC1)c1cccc([N+](=O)[O-])c1	-5	5%	21%	?	-5
COc1ccc(C2=NN(CN3C(=O)C(=O)c4ccccc43)C(c3ccc(Br)cc3)C2)cc1 (stereo not given)	32*	2%	·	11%	46
CCOc1ccc(CN2CCN(CC(O)Cn3c4ccccc4c4ccccc43)CC2)cc1 (stereo not given)	-6	0%	2.1µM*	?	-15
CCc1c(C)sc(NC(=O)C2CC(c3c(F)cccc3Cl)=NO2)c1C#N (stereo not given)	9	-3%	1%	?	11
Cc1ccc2nc(-c3cccnc3)cc(C(=O)Nc3ccc(F)cc3C)c2c1	-1	0%	?	-16%	7
CCCc1c(C(=O)Nc2ccc(F)cc2F)cnn1-c1ccccc1	17*	2%	-3%	-7%	12
CC(C)NC(=S)N/N=C/c1c[nH]c2ccccc12	18*	1%	?	27%	29*
CC(C)(C)NC(=O)COc1coc(CN2CCN(Cc3ccccc3)CC2)cc1=O	-1	-9%	0%	?	-4
CCc1ccc(-n2c(=O)c3c(C)c(C)sc3n(CC(=O)NCC3CCCO3)c2=O)cc1 (stereo not given)	-8	1%[11.5 µM]	-7%	-25%	-2
O=C(N/N=C/c1ccncc1)c1cccc(N/N=C/c2ccncc2)c1	3	1%	-15%	?	15
CCN(CC)S(=O)(=O)c1ccc(-n2c(=O)c(C(C)C)c(C)n2C)cc1	1	2%	-5%	94%	-1
S=C(Nc1ccccc1)N1CCn2c(nc3ccccc32)C1	-2	-5%[11.5 µM]	-11%	0%	-14
CCOc1ccc(-c2nnc(N(CC)C(=O)C3CCC3)s2)cc1	28*	0%	?	6.6µM*	53*
CCN(Cc1ccccc1)C(=O)c1cc(-c2ccc(OC)c(OC)c2)nc2ccccc12	12	-8%	5%	-27%	-9
COC(=O)C1=C[C@@H](C(=O)OC)C2C3=C(C(=O)[C@@]2(C)NC(=O)c2ccccc2)[C@H](C)[C@@H]2C(=O)N(C)C(=O)[C@@H]2[C@@H]3C1 (stereo not given in full)	2	·	·	·	23
SMILES	Cycloheximide cs	LmPK inh	Pf growth 48h	Pf growth 96h	Shiga toxin inh
Cc1cc(C(=O)CCC(=O)NCc2ccccc2F)c(C)s1	·	·	4%	41%	·
CCCCCCSc1ccc([C@H]2N[C@@](Cc3ccccc3)(C(=O)OC)[C@H]3C(=O)N(C)C(=O)[C@@H]23)cc1	·	·	0.29µM*	?	·
COCCCN1CC(=O)N2C(c3cccc(C)c3)c3[nH]c4ccccc4c3C[C@H]2C1=O (stereo not given in full)	-6	7%	9.3µM*	?	-2
COc1ccccc1NC(=O)C(=O)N/N=C/c1ccc([N+](=O)[O-])s1	-3	-3%	2.6µM*	1.7µM*	-12
Cn1c(SCC(=O)N2CCc3ccccc32)nnc1-c1ccc(S(=O)(=O)N2CCCC2)cc1	9	-2%	6%	-8%	26
O=C1C=C(c2ccc(CO)cc2)C[C@@H](c2ccc3c(c2)OCO3)C1	·	·	-20%	?	·
COc1ccc(NC(C)C(=O)N/N=C/c2ccc([N+](=O)[O-])s2)cc1 (stereo not given)	-2	9%	?	27%	-19
COc1ccc(N(CC(=O)NCc2ccccc2)S(C)(=O)=O)cc1	31*	0%	27%	0%	52*
COc1ccc(/C(N)=N/OC(=O)c2cccc([N+](=O)[O-])c2)cc1OC	1	4%	9%	·	-19
Cc1ccsc1C(=O)NC(C)c1ccccc1 (stereo not given)	1	1%	24%	-24%	-7
Cc1ccc2nc(NC(=O)Cc3cccs3)sc2c1	50*	1%	·	113%	125*
CC(=O)NCC(=O)OCC(=O)c1ccc(Br)cc1	-4	-2%	0%	6%	-3
CCC(=O)c1ccc(OCC(=O)Nc2ccccc2N2CCCCC2)cc1	2	3%	?	19%	-2
CCCCn1c(N)c(N(CCC(C)C)C(=O)C2CC(=O)N(c3ccccc3OCC)C2)c(=O)[nH]c1=O (stereo not given)	-3	1%	?	-20%	2
Cc1cccc(CSc2nc3ccncc3n2CC(=O)Nc2cc(C)cc(C)c2)c1	6	-1%	26%	8.3µM*	-7
CCOc1ccccc1CN1CCC(n2nccc2NC(=O)C2CCCC2)CC1	-2	-6%	12µM*	-11%	12
COCC(=O)Nc1nc2ccccc2s1	29*	-9%	47%	32%	50*
Cc1ccc(Nc2nnc(SCn3nnc4ccccc4c3=O)s2)cc1	31*	7%	·	18%	116*
CC1CCCN(C(=O)c2cc3c(=O)n4ccccc4nc3s2)C1 (stereo not given)	34*	1%	117%	-2%	78*
Cc1cc(C)cc(-n2ncc3c2CCCC3NC(=O)CCN2Cc3ccccc3C2=O)c1 (stereo not given)	0	1%	-18%	-29%	-8
CC1(C)CC(=O)c2sc(NC(=O)c3ccco3)nc2C1	33*	-8%	·	84%	29
O=C(Nc1ccc(F)cc1F)Nc1sccc1-c1nc2ccccc2s1	3	11%	?	?	17
CC(C(=O)NC(=O)NC1CCCCC1)N1CCN(c2ccccn2)CC1 (stereo not given)	0	-6%	-1%	-9%	40
O=C(Nc1ccc(O)cc1C(=O)O)c1ccc(NC(=O)c2ccco2)cc1	·	·	-2%	-23%	·

Screening data as filed in PubChem BioAssay.
